Test results published in PubChem BioAssay (NCATS).
Results filed as inconclusive are left out. Where a call stands in place of a potency, no number is given. Unmarked numbers belong to inactive results. Activity calls are given as the source filed them. The call rests on the fitted dose curve; in most records, active means well fitted curve in the direction sought with a large enough effect; inconclusive means small, poorly fitted or top-dose-only effect, or another doubt; inactive means no such curve, though single readings can be large; an effect the other way counts as inactive or inconclusive.

biological target: Cellular tumor antigen p53 (Homo sapiens) (UniProt P04637); assay: Primary qHTS for small molecule compounds that upregulate eGFP-tagged delta133p53alpha (in N-terminal) cells. (AID 2060322); settings: NCI-H358 eGFP-delta133p53alpha fluorescence, 24 h; activation: active compounds read high; further: nearly all actives have a fitted effect of over 75% in size
Sequence (P04637 whole entry, looked up): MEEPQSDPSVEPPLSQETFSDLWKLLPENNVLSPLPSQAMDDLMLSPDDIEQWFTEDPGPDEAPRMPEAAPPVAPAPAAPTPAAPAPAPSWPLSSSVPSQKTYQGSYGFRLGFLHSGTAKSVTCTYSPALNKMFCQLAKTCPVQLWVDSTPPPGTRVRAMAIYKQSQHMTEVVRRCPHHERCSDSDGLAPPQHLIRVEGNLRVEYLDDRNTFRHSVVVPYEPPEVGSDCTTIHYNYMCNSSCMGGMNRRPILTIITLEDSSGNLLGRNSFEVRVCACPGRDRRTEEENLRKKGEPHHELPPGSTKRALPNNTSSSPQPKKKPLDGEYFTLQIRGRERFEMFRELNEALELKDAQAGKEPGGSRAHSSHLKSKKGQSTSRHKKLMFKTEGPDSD
Procedure, shortened: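 NCI-H358 cells pre-induced 24 h with 10 ng/ml doxycycline to express N-terminal eGFP-delta133p53alpha, then dosed 24 h at 37C without doxycycline; fixed, Hoechst-stained, GFP intensity by laser scanning cytometry, normalized to DMSO (0%) and 57.5 uM 5-azacytidine (100%).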

Compound	activation [%]
CSCC1OC(n2cnc3c(=O)[nH]cnc32)C(O)C1O (configuration not stated)	-8.4
C=C1CC23CC1(O)CCC2C1=CC2OC(=O)C(C)(C2O)C1C3C(=O)O (configuration not stated)	6.87
CO[C@@H]1[C@H](O)CCC2(CO2)[C@H]1[C@@]1(C)O[C@@H]1CC=C(C)C (some centres not stated)	0.763
H-DPPDPDRFYGMM-NH2	-11
CC1(C)C[C@H]2C3=CCC4[C@@]5(C)CC[C@H](O[C@H]6O[C@H](C(=O)O)[C@@H](O)[C@H](O)[C@H]6O[C@H]6O[C@H](CO)[C@@H](O)[C@H](O)[C@H]6O[C@@H]6O[C@H](CO)[C@@H](O)[C@H](O)[C@H]6O)[C@](C)(CO)C5CC[C@@]4(C)[C@]3(C)CC[C@@]2(C)[C@H](O[C@@H]2OC[C@H](O)[C@H](OC3O[C@H](CO)[C@@H](O)[C@H](O)[C@H]3O)[C@H]2O)[C@@H]1O (some centres not stated)	-19.8
C=C1CC[C@@H]2[C@](C)(CC[C@H](O)[C@@]2(C)CCC=C(C)C)[C@@H]1Cc1c[nH]c2ccccc12	-21.4
C/C=C(/C)C(=O)O[C@H]1C=C(C)C[C@H](OC(=O)c2ccc(O)cc2)C2[C@](O)(C(C)C)CC[C@@]21C (some centres not stated)	-5.34
COc1ccc(O[C@@H]2O[C@H](CO)[C@@H](O)[C@H](O)[C@H]2O)cc1OC	-17
CC1CC(O)C2(OC1=O)OC1C(O)C3C4CCC5CC(OC6OC(CO)C(O)C(O)C6OC6OC(C)C(O)C(O)C6O)CCC5(C)C4CCC3(C)C1C2C (configuration not stated)	-0.893
C/C=C/C=C/C(=O)N1CC[C@]23c4ccccc4N[C@H]4N(C)c5cccc6c5[C@@]42CCN([C@H]6C2OC2(C)C)[C@H]13 (some centres not stated)	15.3
C=C(C)C1=C[C@@]2(C)C(=CC1=O)CC[C@@H](O)[C@@H]2C	22.1
C[C@@H]1C(=O)O[C@H](C)[C@H]1C[C@@H](O)[C@](C)(O)[C@H]1CC[C@@]2(O)C3=CC(=O)[C@@H]4C[C@@H](O)[C@@H](O)C[C@]4(C)C3CC[C@]12C (some centres not stated)	-5.36

biological target: Aldehyde dehydrogenase, mitochondrial (Homo sapiens) (UniProt P05091); assay: qHTS for Inhibitors of the Aldehyde Dehydrogenase Family (ALDH2) Primary screen (AID 2061308); settings: ALDH2 enzyme inhibition qHTS, 1536-well; series mostly up to 56 µM; further: nearly all actives have a fitted effect of over 55% in size

Compound	Potency	activity change, negative = inhibition
CCC(C)C(=O)OC1CC(C)C=C2C=CC(C)C(CCC(O)CC(O)CC(=O)O)C21 (configuration not stated)	inactive	–
C=C1CC2C(C)(CCC(=O)O)C(C(C)(C)O)CCC2(C)C2C(=O)OC(C)(C(=O)OC)C(=O)C12C (configuration not stated)	inactive	–
CC(=O)OCC1OC(O[C@H]2CC[C@@]3(C)C(CC[C@]4(C)C3CC=C3[C@@H]5CC(C)(C)CC[C@]5(C(=O)O)CC[C@]34C)[C@]2(C)CO)C(O)C(O)C1OC1OC(C)C(O)C(OC2OCC(O)C(O)C2O)C1O (some centres not stated)	inactive	–
CCOP(=O)(Cc1ccc(C(=O)Nc2ccc(Br)cc2C#N)cc1)OCC	inactive	–
COCC1OC(OC(C)(C)C2CCC3(C)C=C(C4CCC5C4(C)CC(O)C4OC(C(C)(C)O)CCC45C)CCC3O2)C(NC(C)=O)C(O)C1O (configuration not stated)	inactive	–
C#CCCCn1cc(-c2cccc3c2N[C@H](C)CC(=O)N3)cn1	inactive	–
COC(=O)c1ccccc1O[C@@H]1O[C@H](CO)[C@@H](O)[C@H](O)[C@H]1O[C@@H]1O[C@@H](C)[C@H](O)[C@@H](O)[C@H]1O	inactive	–
CC(C)NCCCn1c(Sc2cc3c(cc2I)OCO3)nc2c(N)ncnc21	inactive	–
COc1cc(CCc2ccccc2)c(C(=O)O)c2c1CC(C(C)(C)O)O2 (configuration not stated)	inactive	–
COCCCNC(=O)c1ccc(Cn2c(=O)c3ccccc3n(Cc3ccc(C(C)C)cc3)c2=O)cc1	inactive	–
C=C(C)[C@@H]1CC[C@]2(CO)CC[C@]3(C)[C@H](CC[C@@H]4[C@@]5(C)CC[C@H](O)C(C)(C)[C@@H]5CC[C@]43C)[C@@H]12	inactive	–
CC1(O)CC(O)C2(O)C=COC(O[C@@H]3O[C@H](CO)[C@@H](O)[C@H](O)[C@H]3O)C12 (some centres not stated)	inactive	–
COc1ccc(C(O)C(C)OC2OC(CO)C(O)C(O)C2O)cc1 (configuration not stated)	inactive	–
C=C1C(OC2OC(CO)C(O)C(O)C2O)CC2C(C)(C)C(O)CCC2(C)C1CC/C(C)=C\COC(=O)CC(=O)O (configuration not stated)	inactive	–
O=C(/C=C/c1ccc(O)cc1)O[C@H]1[C@H](OC2CCCCC2O)O[C@H](CO)[C@@H](O)[C@@H]1O (some centres not stated)	inactive	–
N#Cc1ccc(N2N=C3c4ccc(C(=O)O)cc4CC[C@@H]3[C@@H]2C2CCCC2)cc1Cl	inactive	–
CC1(C)C2CC(OC3OC(COC4OCC(O)(CO)C4O)C(O)C(O)C3O)C1(C)CC2O (configuration not stated)	inactive	–
Cc1noc(=O)c2ccc(NC(=O)C(O)(CC(C)(C)c3cccc4c3OCC4)C(F)(F)F)cc12 (configuration not stated)	inactive	–
C[C@H]1/C=C/C=C/C=C/C=C/C=C/[C@@H](O)[C@H](C(=O)O)[C@H](O)C[C@H](O)CCC[C@H](O)C[C@H](O)C[C@H](O)[C@@H](C)C(=O)O[C@@H]1C	inactive	–
CC12CC(O)C(O)C=C1c1cc(O)cc(O)c1C(=O)O2 (configuration not stated)	inactive	–

Compound	Potency	activity change, negative = inhibition
FC(F)(F)c1cc(-c2ncn(/C=C\c3nnco3)n2)cc(C(F)(F)F)c1	inactive	–
CCOc1nc2cccc(C(=O)O)c2n1Cc1ccc(-c2ccccc2-c2nn[nH]n2)cc1	inactive	–
C/C(=C\CCC(C)C1CC(O)C2(C)C3CCC4C(C)(C)C(OC5OCC(O)C(O)C5O)CCC45CC35CC(O)C12C)C(=O)O (configuration not stated)	inactive	–
CC(=O)NCCCCn1c2c(c3ccccc31)C(=O)NCC2	inactive	–
CCCCc1nc(C)c(CC(=S)N(C)C)c(=O)n1Cc1ccc(-c2ccccc2-c2nn[nH]n2)cc1	inactive	–
CC(C)C(C#N)O[C@@H]1O[C@H](CO[C@@H]2O[C@@H](C)[C@H](O)[C@@H](O)[C@H]2O)[C@@H](O)[C@H](O)[C@H]1O (some centres not stated)	inactive	–
C[C@@H]1O[C@@H](O[C@H]2[C@H](O[C@H]3[C@H](O[C@H]4CC[C@@]5(CO)C(CC[C@]6(C)C5CC=C5C7CC(C)(C)C[C@@H](O)[C@]7(C)CC[C@]56C)C4(C)C)O[C@H](C(=O)O)[C@@H](O)[C@@H]3O)OC[C@@H](O)[C@@H]2O)[C@H](O)[C@H](O)[C@H]1O (some centres not stated)	inactive	–
C[C@@H]1N[C@H]2N(C1=O)c1ccccc1[C@@]2(O)C[C@@H]1C(=O)N[C@@H](C)c2nc3ccccc3c(=O)n21	inactive	–
CSCC1OC(n2cnc3c(=O)[nH]cnc32)C(O)C1O (configuration not stated)	inactive	–
C=C1CC23CC1(O)CCC2C1=CC2OC(=O)C(C)(C2O)C1C3C(=O)O (configuration not stated)	inactive	–
CO[C@@H]1[C@H](O)CCC2(CO2)[C@H]1[C@@]1(C)O[C@@H]1CC=C(C)C (some centres not stated)	inactive	–
H-DPPDPDRFYGMM-NH2	inactive	–
CC1(C)C[C@H]2C3=CCC4[C@@]5(C)CC[C@H](O[C@H]6O[C@H](C(=O)O)[C@@H](O)[C@H](O)[C@H]6O[C@H]6O[C@H](CO)[C@@H](O)[C@H](O)[C@H]6O[C@@H]6O[C@H](CO)[C@@H](O)[C@H](O)[C@H]6O)[C@](C)(CO)C5CC[C@@]4(C)[C@]3(C)CC[C@@]2(C)[C@H](O[C@@H]2OC[C@H](O)[C@H](OC3O[C@H](CO)[C@@H](O)[C@H](O)[C@H]3O)[C@H]2O)[C@@H]1O (some centres not stated)	–	2.01% [at 11.2 µM]
C=C1CC[C@@H]2[C@](C)(CC[C@H](O)[C@@]2(C)CCC=C(C)C)[C@@H]1Cc1c[nH]c2ccccc12	inactive	–
C/C=C(/C)C(=O)O[C@H]1C=C(C)C[C@H](OC(=O)c2ccc(O)cc2)C2[C@](O)(C(C)C)CC[C@@]21C (some centres not stated)	inactive	–
COc1ccc(O[C@@H]2O[C@H](CO)[C@@H](O)[C@H](O)[C@H]2O)cc1OC	inactive	–
CC1CC(O)C2(OC1=O)OC1C(O)C3C4CCC5CC(OC6OC(CO)C(O)C(O)C6OC6OC(C)C(O)C(O)C6O)CCC5(C)C4CCC3(C)C1C2C (configuration not stated)	inactive	–
C/C=C/C=C/C(=O)N1CC[C@]23c4ccccc4N[C@H]4N(C)c5cccc6c5[C@@]42CCN([C@H]6C2OC2(C)C)[C@H]13 (some centres not stated)	inactive	–
C=C(C)C1=C[C@@]2(C)C(=CC1=O)CC[C@@H](O)[C@@H]2C	inactive	–
C[C@@H]1C(=O)O[C@H](C)[C@H]1C[C@@H](O)[C@](C)(O)[C@H]1CC[C@@]2(O)C3=CC(=O)[C@@H]4C[C@@H](O)[C@@H](O)C[C@]4(C)C3CC[C@]12C (some centres not stated)	inactive	–
